This is an account of results in publication PMC7862700, “An all-to-all approach to the identification of sequence-specific readers for epigenetic DNA modifications on cytosine”.

What all share (assay): DAPPL (digital affinity profiling via proximity ligation, sequencing); 10 mM Tris-HCl pH 7.5, 50 mM NaCl, 1 mM DTT, 4% glycerol, room temperature, 30 min; GST-TFs on glutathione beads, 16-mer random dsDNA library, 0.1% formaldehyde crosslink after washing; high values mean tight binding
In test [1] the target is T1, FEV (Homo sapiens, UniProt Q99581 1-238).
T1 sequence: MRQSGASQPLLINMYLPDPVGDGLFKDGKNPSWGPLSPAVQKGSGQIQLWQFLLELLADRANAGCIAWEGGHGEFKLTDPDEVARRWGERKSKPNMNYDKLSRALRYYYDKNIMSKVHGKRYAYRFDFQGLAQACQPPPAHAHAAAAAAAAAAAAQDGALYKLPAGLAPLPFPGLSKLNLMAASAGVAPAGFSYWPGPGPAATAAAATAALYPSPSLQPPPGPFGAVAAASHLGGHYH
The note with it: protein: recombinant; tags: N-terminal GST; dsDNA, one strand shown. In outline:
(§1)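 Binding signal is given per hexamer as its read frequency for a factor divided by its frequency in the tag-only sample. GST-fused human transcription factors were expressed in yeast, captured on glutathione beads, barcoded with DNA and pooled with that sample, then incubated with 200 nmole of a 16-mer random double-stranded DNA library in Tris/NaCl/DTT/glycerol buffer for 30 min at room temperature. The pools were then washed, crosslinked, proximity-ligated, amplified by PCR and sequenced on an Illumina NextSeq500.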

The target in test [2] is ETV5 (Homo sapiens, UniProt P41161 1-510). The note with it: protein: recombinant; tags: N-terminal GST; dsDNA, one strand shown. An outline of the steps:
as §1

Test [3] concerns the target HSF1 (Homo sapiens, UniProt Q00613 1-529). Particulars: protein: recombinant; tags: N-terminal GST; chain copies: 3; dsDNA, one strand shown. An outline of the steps:
as §1

The target in test [4] is T2, SPIC (Homo sapiens, UniProt Q8N5J4 1-248).
T2 sequence: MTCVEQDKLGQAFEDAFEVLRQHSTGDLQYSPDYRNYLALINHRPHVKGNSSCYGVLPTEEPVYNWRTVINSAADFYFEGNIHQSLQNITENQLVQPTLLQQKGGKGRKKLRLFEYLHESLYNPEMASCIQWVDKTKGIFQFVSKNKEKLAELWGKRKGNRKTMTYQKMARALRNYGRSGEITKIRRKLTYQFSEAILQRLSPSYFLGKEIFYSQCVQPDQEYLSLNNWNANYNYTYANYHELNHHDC
Particulars: protein: recombinant; tags: N-terminal GST; dsDNA, one strand shown. In outline: as §1

Test [5] concerns the target ELF4 (Homo sapiens, UniProt Q99607 1-663). Particulars: protein: recombinant; tags: N-terminal GST; dsDNA, one strand shown. An outline of the steps:
as §1

Test [6] has as its target T3, ELK4 (Homo sapiens, UniProt P28324-2 1-405).
T3 sequence: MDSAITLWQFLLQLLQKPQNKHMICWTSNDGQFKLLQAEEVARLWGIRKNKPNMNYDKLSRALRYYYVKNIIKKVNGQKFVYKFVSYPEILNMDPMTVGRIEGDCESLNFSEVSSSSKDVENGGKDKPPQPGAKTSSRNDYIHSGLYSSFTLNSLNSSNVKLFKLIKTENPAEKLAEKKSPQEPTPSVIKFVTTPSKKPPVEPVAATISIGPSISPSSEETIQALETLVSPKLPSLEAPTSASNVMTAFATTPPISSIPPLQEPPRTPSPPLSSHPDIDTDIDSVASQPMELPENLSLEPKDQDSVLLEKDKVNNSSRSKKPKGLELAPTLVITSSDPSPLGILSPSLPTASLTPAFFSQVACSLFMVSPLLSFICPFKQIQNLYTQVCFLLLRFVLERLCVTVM
Particulars: protein: recombinant; tags: N-terminal GST; dsDNA, one strand shown. In outline: as §1

Test [7] deals with T4, ETV2 (Homo sapiens, UniProt O00321 1-342).
T4 sequence: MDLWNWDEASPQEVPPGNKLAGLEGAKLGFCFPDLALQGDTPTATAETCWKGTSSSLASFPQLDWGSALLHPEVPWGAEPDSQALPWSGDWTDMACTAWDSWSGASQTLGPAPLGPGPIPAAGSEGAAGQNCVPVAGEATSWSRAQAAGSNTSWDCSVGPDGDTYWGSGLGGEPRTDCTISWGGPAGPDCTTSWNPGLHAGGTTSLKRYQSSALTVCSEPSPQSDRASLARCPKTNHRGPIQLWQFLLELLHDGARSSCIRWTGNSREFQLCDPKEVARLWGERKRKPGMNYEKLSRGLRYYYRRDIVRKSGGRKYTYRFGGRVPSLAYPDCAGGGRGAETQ
The note with it: protein: recombinant; tags: N-terminal GST; dsDNA, one strand shown. In outline:
as §1

In test [8] the target is T5, ELF3 (Homo sapiens, UniProt P78545 1-371).
T5 sequence: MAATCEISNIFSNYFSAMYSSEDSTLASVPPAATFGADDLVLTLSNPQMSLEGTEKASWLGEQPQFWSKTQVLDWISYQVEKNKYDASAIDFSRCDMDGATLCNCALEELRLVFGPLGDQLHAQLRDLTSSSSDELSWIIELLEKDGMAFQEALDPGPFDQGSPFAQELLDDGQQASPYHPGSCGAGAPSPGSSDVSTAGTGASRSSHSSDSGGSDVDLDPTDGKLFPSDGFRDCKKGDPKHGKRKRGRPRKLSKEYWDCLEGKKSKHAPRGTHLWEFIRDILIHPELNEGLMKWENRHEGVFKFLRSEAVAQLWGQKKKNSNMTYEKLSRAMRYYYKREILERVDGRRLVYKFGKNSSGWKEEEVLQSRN
The note with it: protein: recombinant; tags: N-terminal GST; dsDNA, one strand shown. An outline of the steps: as §1

The target of test [9] is CRX (Homo sapiens, UniProt O43186 1-299). Particulars: protein: recombinant; tags: N-terminal GST; dsDNA, one strand shown. An outline of the steps:
as §1

For test [10], the target named is ETV1 (Homo sapiens, UniProt P50549 1-477). Particulars: protein: recombinant; tags: N-terminal GST; dsDNA, one strand shown. An outline of the steps: as §1
Test [11] concerns the target T6, ERF (Homo sapiens, UniProt P50548 1-548).
T6 sequence: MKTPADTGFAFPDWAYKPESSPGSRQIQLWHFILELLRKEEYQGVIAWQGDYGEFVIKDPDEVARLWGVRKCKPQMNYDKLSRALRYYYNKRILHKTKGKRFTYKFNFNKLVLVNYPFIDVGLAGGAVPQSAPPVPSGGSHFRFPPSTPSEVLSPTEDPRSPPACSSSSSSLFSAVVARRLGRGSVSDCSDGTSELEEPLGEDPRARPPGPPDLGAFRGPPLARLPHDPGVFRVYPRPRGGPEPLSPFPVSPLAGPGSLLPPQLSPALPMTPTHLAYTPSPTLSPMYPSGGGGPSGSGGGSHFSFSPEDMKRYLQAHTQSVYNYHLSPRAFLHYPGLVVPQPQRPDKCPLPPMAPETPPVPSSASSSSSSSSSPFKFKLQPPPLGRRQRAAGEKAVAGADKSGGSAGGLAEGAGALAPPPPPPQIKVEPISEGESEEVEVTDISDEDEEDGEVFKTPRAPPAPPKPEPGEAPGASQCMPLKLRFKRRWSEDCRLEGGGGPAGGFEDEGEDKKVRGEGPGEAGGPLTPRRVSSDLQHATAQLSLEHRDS
The note with it: protein: recombinant; tags: N-terminal GST; dsDNA, one strand shown. In outline:
as §1

For test [12], the target named is T7, ETV3L (Homo sapiens, UniProt Q6ZN32 1-361).
T7 sequence: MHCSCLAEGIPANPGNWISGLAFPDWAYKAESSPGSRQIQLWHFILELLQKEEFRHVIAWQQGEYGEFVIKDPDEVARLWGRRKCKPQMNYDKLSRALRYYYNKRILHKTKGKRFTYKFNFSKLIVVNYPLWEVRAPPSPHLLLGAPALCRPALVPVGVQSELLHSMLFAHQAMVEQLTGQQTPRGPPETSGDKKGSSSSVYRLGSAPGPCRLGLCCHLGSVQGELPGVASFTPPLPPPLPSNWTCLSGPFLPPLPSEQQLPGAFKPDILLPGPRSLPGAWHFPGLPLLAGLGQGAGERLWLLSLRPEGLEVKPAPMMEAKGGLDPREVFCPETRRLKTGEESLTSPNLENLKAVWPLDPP
The note with it: protein: recombinant; tags: N-terminal GST; dsDNA, one strand shown. An outline of the steps: as §1

Test [13] concerns the target T8, ETS2 (Homo sapiens, UniProt P15036 1-469).
T8 sequence: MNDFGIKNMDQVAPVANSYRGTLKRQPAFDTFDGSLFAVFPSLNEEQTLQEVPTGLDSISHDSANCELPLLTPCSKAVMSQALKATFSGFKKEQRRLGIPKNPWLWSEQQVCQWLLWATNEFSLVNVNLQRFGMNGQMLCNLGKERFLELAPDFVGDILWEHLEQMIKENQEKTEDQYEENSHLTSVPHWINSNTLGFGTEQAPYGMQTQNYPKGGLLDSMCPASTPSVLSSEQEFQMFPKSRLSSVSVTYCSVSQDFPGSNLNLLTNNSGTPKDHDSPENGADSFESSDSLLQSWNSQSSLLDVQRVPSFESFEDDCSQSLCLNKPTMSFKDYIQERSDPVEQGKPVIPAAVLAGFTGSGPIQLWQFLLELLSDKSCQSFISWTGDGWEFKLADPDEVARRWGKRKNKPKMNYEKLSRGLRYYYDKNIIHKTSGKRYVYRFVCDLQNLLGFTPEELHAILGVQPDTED
Particulars: protein: recombinant; tags: N-terminal GST; dsDNA, one strand shown. In outline:
as §1

Test [14] addresses T9, SPDEF (Homo sapiens, UniProt O95238 1-335).
T9 sequence: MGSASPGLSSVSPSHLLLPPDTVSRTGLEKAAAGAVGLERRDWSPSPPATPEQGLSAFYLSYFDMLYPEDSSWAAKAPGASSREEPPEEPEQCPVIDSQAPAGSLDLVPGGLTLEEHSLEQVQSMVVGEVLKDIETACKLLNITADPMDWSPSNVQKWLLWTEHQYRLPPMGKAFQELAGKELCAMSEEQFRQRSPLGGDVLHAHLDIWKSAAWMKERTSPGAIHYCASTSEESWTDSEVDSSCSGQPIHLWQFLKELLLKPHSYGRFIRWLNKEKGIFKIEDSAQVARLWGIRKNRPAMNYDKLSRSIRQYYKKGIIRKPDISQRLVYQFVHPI
Particulars: protein: recombinant; tags: N-terminal GST; dsDNA, one strand shown. In outline: as §1

The target of test [15] is T10, ETV7 (Homo sapiens, UniProt Q9Y603 1-341).
T10 sequence: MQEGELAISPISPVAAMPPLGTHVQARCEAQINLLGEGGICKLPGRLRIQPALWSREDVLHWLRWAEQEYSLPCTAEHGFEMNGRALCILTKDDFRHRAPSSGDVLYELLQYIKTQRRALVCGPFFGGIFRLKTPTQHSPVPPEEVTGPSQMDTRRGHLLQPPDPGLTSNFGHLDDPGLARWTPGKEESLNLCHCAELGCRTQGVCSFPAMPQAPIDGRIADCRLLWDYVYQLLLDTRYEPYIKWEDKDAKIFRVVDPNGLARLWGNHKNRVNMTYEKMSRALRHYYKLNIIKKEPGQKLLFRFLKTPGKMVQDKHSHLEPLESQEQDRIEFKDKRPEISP
The note with it: protein: recombinant; tags: N-terminal GST; dsDNA, one strand shown. An outline of the steps:
as §1

The target in test [16] is T11, ELF5 (Homo sapiens, UniProt Q9UKW6-2 1-255).
T11 sequence: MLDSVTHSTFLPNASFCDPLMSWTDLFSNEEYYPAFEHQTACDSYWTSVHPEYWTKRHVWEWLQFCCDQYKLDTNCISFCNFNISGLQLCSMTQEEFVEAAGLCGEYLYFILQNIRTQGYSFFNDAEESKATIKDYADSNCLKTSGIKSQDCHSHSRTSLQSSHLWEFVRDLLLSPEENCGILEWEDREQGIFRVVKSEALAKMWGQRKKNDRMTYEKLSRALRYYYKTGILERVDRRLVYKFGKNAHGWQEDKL
The note with it: protein: recombinant; tags: N-terminal GST; dsDNA, one strand shown. An outline of the steps:
as §1

Test [17] concerns the target T12, ETV3 (Homo sapiens, UniProt P41162-2 1-143).
T12 sequence: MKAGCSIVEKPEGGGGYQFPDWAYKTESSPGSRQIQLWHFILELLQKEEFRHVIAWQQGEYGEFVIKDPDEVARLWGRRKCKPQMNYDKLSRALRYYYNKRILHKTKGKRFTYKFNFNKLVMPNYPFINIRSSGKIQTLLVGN
Particulars: protein: recombinant; tags: N-terminal GST; dsDNA, one strand shown. An outline of the steps: as §1

The target of test [18] is ETV6 (Homo sapiens, UniProt P41212 1-452). Particulars: protein: recombinant; tags: N-terminal GST; dsDNA, one strand shown. An outline of the steps: as §1
ETV6, sequence (P41212 whole entry): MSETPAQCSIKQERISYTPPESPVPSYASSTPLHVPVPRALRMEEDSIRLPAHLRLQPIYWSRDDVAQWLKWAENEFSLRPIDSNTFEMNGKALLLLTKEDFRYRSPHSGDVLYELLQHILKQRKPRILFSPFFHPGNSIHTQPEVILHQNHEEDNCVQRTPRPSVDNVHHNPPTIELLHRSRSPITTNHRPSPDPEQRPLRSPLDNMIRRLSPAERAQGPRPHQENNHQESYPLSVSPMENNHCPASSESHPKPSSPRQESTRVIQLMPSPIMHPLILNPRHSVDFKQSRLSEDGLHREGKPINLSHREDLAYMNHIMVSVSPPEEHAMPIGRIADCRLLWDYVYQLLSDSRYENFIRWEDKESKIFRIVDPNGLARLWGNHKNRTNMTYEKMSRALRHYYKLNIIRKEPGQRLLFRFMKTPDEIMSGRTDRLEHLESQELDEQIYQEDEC

HSF1, sequence (Q00613 whole entry): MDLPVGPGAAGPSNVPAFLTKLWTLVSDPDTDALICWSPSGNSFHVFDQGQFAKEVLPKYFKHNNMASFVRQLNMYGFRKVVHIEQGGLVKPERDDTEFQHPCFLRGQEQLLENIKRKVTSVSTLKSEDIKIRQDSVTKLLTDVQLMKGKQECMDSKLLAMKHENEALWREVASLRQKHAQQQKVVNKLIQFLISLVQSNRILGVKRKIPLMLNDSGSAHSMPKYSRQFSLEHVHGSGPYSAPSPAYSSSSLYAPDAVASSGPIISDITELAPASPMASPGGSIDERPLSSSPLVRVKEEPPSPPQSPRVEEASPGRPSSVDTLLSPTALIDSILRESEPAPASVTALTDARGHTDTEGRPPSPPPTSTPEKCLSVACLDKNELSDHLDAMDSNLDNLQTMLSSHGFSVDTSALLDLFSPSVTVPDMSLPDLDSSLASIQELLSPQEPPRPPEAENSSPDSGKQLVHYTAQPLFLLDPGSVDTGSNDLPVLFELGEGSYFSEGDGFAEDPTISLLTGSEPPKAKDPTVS
ETV1, sequence (P50549 whole entry): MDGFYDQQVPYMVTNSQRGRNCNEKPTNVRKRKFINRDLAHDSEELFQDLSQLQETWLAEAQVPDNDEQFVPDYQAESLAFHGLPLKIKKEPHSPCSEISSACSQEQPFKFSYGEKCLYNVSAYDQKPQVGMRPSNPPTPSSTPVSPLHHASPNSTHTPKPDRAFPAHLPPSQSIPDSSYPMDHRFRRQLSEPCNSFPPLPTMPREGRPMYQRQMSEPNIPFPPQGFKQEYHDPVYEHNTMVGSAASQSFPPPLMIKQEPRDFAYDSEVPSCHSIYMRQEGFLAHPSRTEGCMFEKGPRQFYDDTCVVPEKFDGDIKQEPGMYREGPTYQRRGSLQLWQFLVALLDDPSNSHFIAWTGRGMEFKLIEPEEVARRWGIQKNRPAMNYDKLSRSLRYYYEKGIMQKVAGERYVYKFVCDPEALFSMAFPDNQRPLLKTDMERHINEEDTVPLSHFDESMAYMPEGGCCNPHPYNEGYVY
CRX, sequence (O43186 whole entry): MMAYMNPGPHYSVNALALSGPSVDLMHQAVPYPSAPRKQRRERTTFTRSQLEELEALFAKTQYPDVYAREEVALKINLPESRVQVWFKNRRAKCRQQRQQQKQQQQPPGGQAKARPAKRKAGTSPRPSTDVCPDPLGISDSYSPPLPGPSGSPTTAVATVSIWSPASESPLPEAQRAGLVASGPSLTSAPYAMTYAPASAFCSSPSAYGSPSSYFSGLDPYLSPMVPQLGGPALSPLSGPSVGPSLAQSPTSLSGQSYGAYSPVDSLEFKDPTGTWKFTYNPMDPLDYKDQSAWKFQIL
ELF4, sequence (Q99607 whole entry): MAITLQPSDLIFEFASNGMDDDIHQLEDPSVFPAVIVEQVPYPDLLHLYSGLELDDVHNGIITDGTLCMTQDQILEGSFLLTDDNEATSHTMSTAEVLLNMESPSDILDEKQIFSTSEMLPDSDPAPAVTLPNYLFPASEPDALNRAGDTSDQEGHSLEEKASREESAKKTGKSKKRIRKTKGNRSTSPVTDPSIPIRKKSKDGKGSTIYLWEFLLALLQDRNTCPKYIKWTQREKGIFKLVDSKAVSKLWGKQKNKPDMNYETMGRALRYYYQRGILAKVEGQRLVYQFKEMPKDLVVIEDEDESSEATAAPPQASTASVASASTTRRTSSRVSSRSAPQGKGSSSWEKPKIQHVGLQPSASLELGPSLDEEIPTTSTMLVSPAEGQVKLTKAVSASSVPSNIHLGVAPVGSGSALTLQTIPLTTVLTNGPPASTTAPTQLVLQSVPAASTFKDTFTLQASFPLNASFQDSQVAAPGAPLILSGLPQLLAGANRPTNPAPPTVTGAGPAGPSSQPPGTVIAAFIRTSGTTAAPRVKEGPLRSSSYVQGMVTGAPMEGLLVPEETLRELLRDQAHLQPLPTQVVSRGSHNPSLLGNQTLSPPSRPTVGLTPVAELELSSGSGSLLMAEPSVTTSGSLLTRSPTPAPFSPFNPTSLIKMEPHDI
ETV5, sequence (P41161 whole entry): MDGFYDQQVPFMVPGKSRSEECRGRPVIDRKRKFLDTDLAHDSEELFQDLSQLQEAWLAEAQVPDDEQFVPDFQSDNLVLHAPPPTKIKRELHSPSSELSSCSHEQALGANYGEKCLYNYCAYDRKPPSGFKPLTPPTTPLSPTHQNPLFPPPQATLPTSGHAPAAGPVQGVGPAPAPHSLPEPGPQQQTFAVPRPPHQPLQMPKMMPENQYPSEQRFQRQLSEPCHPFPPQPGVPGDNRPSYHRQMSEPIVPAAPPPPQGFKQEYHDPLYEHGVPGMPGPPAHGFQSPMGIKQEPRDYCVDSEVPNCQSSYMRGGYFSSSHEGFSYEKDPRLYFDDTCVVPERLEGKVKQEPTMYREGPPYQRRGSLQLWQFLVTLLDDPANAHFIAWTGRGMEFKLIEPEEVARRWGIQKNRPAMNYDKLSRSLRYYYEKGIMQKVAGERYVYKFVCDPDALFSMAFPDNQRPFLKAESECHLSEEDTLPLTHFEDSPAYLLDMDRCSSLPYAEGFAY

For the sequence TTGGTT, the binding signal was 1.31 fold enrichment (6-mer frequency, TF over GST control) in test [1]; 1.44 fold enrichment (6-mer frequency, TF over GST control) in test [2]; 1.18 fold enrichment (6-mer frequency, TF over GST control) in test [3]; 1.47 fold enrichment (6-mer frequency, TF over GST control) in test [4]; 1.42 fold enrichment (6-mer frequency, TF over GST control) in [5]; 1.32 fold enrichment (6-mer frequency, TF over GST control) in test [6]. Further, the binding signal is 1.29 fold enrichment (6-mer frequency, TF over GST control) in test [7]; 1.23 fold enrichment (6-mer frequency, TF over GST control) in [8]; 1.29 fold enrichment (6-mer frequency, TF over GST control) in test [9]; 1.4 fold enrichment (6-mer frequency, TF over GST control) in test [10]; 1.43 fold enrichment (6-mer frequency, TF over GST control) in test [11]; 1.45 fold enrichment (6-mer frequency, TF over GST control) in test [12]. Further, the binding signal in [13] is 1.48 fold enrichment (6-mer frequency, TF over GST control); in [14], 1.45 fold enrichment (6-mer frequency, TF over GST control); in test [15] it was 1.52 fold enrichment (6-mer frequency, TF over GST control); in test [16], 1.37 fold enrichment (6-mer frequency, TF over GST control); in test [17], 1.36 fold enrichment (6-mer frequency, TF over GST control); in [18], 1.44 fold enrichment (6-mer frequency, TF over GST control).
